D1 antagonist = blocks dopamine activation of the human D1 receptor | HEK293 TREx D1 cells, calcium flux, dopamine EC80; active compounds read low | 360,000 compounds, 3.2% hits | AID 504652 | activity change, negative = inhibition, % at 10 µM; in the data active means activity change below about -30%
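After overnight tetracycline induction at 30 C, force-coupled D1 HEK293 cells took up a no-wash calcium dye at room temperature. Compounds were added and monitored 180 s, and the response to EC80 dopamine was then recorded.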
D1 ag = activates the human D1 dopamine receptor. P21728. HEK293 T-REx D1 cells, calcium flux, agonist mode. activation, % at 2 µM. 360,000 compounds, 1% hits; in the data active means activation above about 30%
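Tetracycline-induced HEK293 TREx D1 cells, force-coupled to calcium signalling, were dye-loaded with a no-wash calcium kit. Compound was pin-added after a 10 s baseline. Fluorescence was read kinetically at 1 cycle/s for 180 s, with calcium rises flagged as agonism.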
D1 potentiator = potentiators of human D1 dopamine receptor | potentiation, % at 10 µM | 360,000 compounds, 0.036% hits | P21728 | HEK293 TREx D1 cells, calcium flux, dopamine EC20 potentiation; in the data active means potentiation above about 30%
Eya2 phos inh = blocks the phosphatase activity of human Eya2 | Potency, µM (top dose mostly 76.9 µM), actives largely listed as inhibitors | recombinant Eya2, OMFP fluorescence dephosphorylation (OMFP is methylfluorescein phosphate) | O00167 | AID 488837 | 330,000 compounds, 0.006% hits
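Eya2 protein (added as 0.2 uM solution) was preincubated with compound for 10 min at ambient temperature in 50 mM HEPES pH 7.5, 50 mM NaCl, 5 uM MgCl2, 0.05% BSA, 1 mM DTT. OMFP (added at 50 uM) then reacted 10 min; fluorescence read at 485/525 nm.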
USP2a inh = blocks human ubiquitin-specific protease USP2a; 330,000 compounds, 0.01% hits; AID 463254; Potency, µM (highest dose often 38.3 µM), actives largely listed as inhibitors; O75604; USP2 core, Ub-CHOP2 coupled fluorogenic reporter, 485/531
Target sequence (O75604 whole entry, looked up): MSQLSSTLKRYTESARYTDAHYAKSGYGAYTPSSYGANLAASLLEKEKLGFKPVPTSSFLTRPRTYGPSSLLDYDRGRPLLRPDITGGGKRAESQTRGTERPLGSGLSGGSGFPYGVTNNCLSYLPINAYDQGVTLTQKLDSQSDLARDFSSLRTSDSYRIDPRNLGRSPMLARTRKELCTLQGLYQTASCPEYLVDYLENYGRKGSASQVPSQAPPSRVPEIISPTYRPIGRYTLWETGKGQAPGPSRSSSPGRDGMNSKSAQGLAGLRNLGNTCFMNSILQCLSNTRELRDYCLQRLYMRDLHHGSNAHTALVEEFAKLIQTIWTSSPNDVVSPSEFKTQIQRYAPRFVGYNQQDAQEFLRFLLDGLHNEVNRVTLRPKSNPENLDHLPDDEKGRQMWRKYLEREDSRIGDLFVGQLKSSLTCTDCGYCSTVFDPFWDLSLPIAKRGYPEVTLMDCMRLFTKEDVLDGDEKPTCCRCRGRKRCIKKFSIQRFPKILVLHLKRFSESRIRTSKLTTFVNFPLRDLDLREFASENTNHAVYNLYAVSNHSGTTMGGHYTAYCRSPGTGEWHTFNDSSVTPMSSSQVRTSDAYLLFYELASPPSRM
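USP2 core (10nM final) preincubated 30min RT with compound in 20mM Tris-HCl pH 8.0, 2mM CaCl2, 2mM beta-mercaptoethanol, 0.05% CHAPS; 25nM Ub-CHOP2 plus 25nM reporter substrate added, fluorescence (Ex485/Em531) read after 60min.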
GALK inh = inhibitors of human galactokinase; Purified GALK, Kinase-Glo residual ATP luminescence; Potency, µM (highest dose often 57.5 µM), most hits filed as inhibitors; 270,000 compounds, 0.007% hits; P51570
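Luminescence from leftover ATP (Ultra-Glo luciferase/luciferin) served as read-out after a 1 h room-temperature reaction of 5 nM GALK with 35 uM ATP and 100 uM galactose.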
Hits are given with their value; i = inactive; ? = inconclusive; nt = no result shown. The list is not random: actives were taken first. Their share in the collection is about 3.9%. Unless noted, the call rests on the fitted dose curve; in most records, active means well fitted inhibition curve with a large enough effect; inconclusive means small, poorly fitted or top-dose-only effect, or effect the other way; inactive means flat fitted curve, though single readings scatter.

SMILES	D1 antagonist	D1 ag	D1 potentiator	Eya2 phos inh	USP2a inh	GALK inh
CC(C)Oc1ccc(CN2CCc3nc(Nc4ccc5c(c4)OCCO5)ncc3C2)cc1	i	i	i	nt	nt	nt
N#C/C(=C\c1cc(Br)c(O)c(Br)c1)c1nc2ccccc2c(=O)[nH]1	i	170.8	i	nt	nt	nt
CCc1sc(C(=O)NC2CCN(C)CC2)cc1Br	i	36	i	i	i	i
COc1ccc([C@H]2CC(=O)C=C(c3ccccc3)C2)cc1OC	i	i	i	i	i	nt
O=C(CCc1ccccc1)NCC1(c2ccccc2)CCCC1	i	i	i	i	i	nt
O=C(c1cccc([N+](=O)[O-])c1)N1CCN(Cc2ccc3c(c2)OCO3)CC1	-30.5	i	i	i	i	i
CCN(CC)c1ccc(/C=C(\C#N)c2nc(-c3cccs3)c(NC(C)=O)s2)cc1	i	214	i	?	i	i
CC(=O)C1=C(O)CCCC1=NCc1nc2ccccc2[nH]1	-34	i	i	i	i	i
COc1ccc(OC)c(C2CC(=O)Nc3c2c(=O)[nH]c2nc4ccccc4n32)c1 (configuration not stated)	i	i	i	nt	nt	nt
CCOc1ccc(-c2c(C)nn3c(C)c(C(=O)NCc4cccc(OC)c4)cnc23)cc1OCC	i	i	i	nt	nt	nt
Cc1ccc(CNC(=O)c2cc(=O)c3ccc(C)cc3o2)cc1	i	i	i	i	i	nt
CC1=NNC(=O)/C1=C\c1cn(-c2ccccc2)nc1-c1ccc(F)cc1	-54	i	i	i	i	i
Cc1ccc(-c2ccc(CCC(=O)O)n2-c2ccc(C)c(Cl)c2)cc1	i	i	i	nt	nt	nt
COc1ccc(CNC(=O)c2cc3cc(OC)ccc3oc2=O)cc1	i	i	i	i	i	i
CC(C)(C)NC[C@@H](O)COc1cccc2c1CCCC2=O	i	i	i	i	i	nt
O=S(=O)(c1ccc2ccccc2c1)N1CCN(Cc2ccccn2)CC1	i	51	i	i	i	i
COc1ccc([C@H]2CC(=O)C=C(c3ccccc3OC)C2)cc1OC	-46	i	i	i	i	nt
CCOC(=O)c1c(NC(C)=O)c2c3c(sc2n1Cc1nc(-c2cccc(Cl)c2)oc1C)CCCC3	-37	i	i	nt	nt	nt
O=[N+]([O-])c1cc(C(F)(F)F)cc([N+](=O)[O-])c1NCCNC(=S)Nc1ccc(Cl)c(Cl)c1	-31.5	i	i	i	i	i
Cc1ccc(CNC(=O)CN2Cc3ccccc3C2=O)cc1	-37.4	i	i	nt	nt	nt
Cc1ccc(NC(=O)c2ccc(CN3CCc4ccccc4C3)cc2)cc1	-32.9	i	i	i	i	i
O=Cc1c(NCc2ccccc2)c2ccccc2[nH]c1=O	i	i	i	i	i	i
CC(=O)c1ccc(OCC(=O)c2cc(C)n(-c3ccc4c(c3)OCO4)c2C)cc1	-44.4	i	i	i	i	i
COc1ccc(-c2nc(CS(=O)CC(=O)NCCc3ccccc3)c(C)o2)cc1OC (configuration not stated)	i	i	i	nt	nt	nt
Cc1cc(OC(=O)c2cc(-c3ccc4c(c3)OCCO4)on2)ccc1Cl	-36	i	i	nt	nt	nt
SMILES	D1 antagonist	D1 ag	D1 potentiator	Eya2 phos inh	USP2a inh	GALK inh
O=C(CCNS(=O)(=O)c1ccc(Cl)cc1)N1CCOCC1	-32	i	i	i	i	i
COc1ccc(F)cc1CSc1nnnn1-c1ccc(O)cc1	i	i	i	i	i	i
COc1ccc(CCC(=O)NNC(=S)NCc2ccc(F)cc2)cc1	i	i	i	i	i	i
CCCCCCn1c(=O)[nH]c2nc3cc(N)ccc3nc2c1=O	i	451	i	?	?	i
COc1cc(O)c(C(CCN2CCN(c3ccccc3)CC2)c2ccc3c(c2)OCO3)c(OC)c1 (configuration not stated)	-76.3	i	i	i	i	i
O=C(Nc1nc2c(s1)CCCC2)c1cc(-c2ccncc2)nc2ccccc12	i	i	i	i	i	i
O=S(=O)(c1ccc(Cl)cc1)N1CCN(C(=S)Nc2ccc(F)c(Cl)c2)CC1	-36.7	i	i	i	i	i

Screening data (PubChem BioAssay)
